The whole screen tested about 2,700 compounds, of which about 160 (5.9%) showed an effect of 50% or more. The sample holds strong results, similar compounds and a random draw of the others, so the mix is not that of the screen.
Target: Nonstructural protein 3 (Zika virus) (UniProt A0A024AXB9)
[1] = PRVABC59, Concentration 50.0 uM, Number of replicates 1.0

Nonstructural protein 3 (Zika virus), sequence (A0A024AXB9 as listed by the source): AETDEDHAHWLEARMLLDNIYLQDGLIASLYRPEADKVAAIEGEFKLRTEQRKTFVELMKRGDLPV

In the case of O=C(/C=C/c1ccc(N2CCNCC2)cc1)C(=O)N1CCOCC1, the inhibition (PRVABC59, Concentration 49.5 uM, Number of replicates 2.0, Standard deviation 0.677594356674037 %) is reported as 0.889%, the inhibition (PRVABC59, Concentration 99.01 uM, Number of replicates 2.0, Standard deviation 0.8893426734771035 %) is reported as 5.61% and the inhibition (PRVABC59, Concentration 198.0 uM, Number of replicates 2.0, Standard deviation 1.259902148857129 %) is reported as 13.4%.
In the case of CN(C)c1ccc(/C=C/C(=O)C(=O)N2CCOCC2)cc1, the inhibition (PRVABC59, Concentration 49.5 uM, Number of replicates 2.0, Standard deviation 0.8258165831779674 %) is reported as 41.6%, the inhibition (PRVABC59, Concentration 99.01 uM, Number of replicates 2.0, Standard deviation 0.46055378654400303 %) is reported as 57.5% and the inhibition (PRVABC59, Concentration 198.0 uM, Number of replicates 2.0, Standard deviation 1.0005081895850734 %) is reported as 76.2%.
NCc1ccc(/C=C/C(=O)C(=O)N2CCOCC2)cc1 showed an inhibition (PRVABC59, Concentration 49.5 uM, Number of replicates 2.0, Standard deviation 0.6564199696429821 %) of 37.2%, an inhibition (PRVABC59, Concentration 99.01 uM, Number of replicates 2.0, Standard deviation 0.38644007072414227 %) of 58.8% and an inhibition (PRVABC59, Concentration 198.0 uM, Number of replicates 2.0, Standard deviation 0.034408012774717715 %) of 79%.
In the case of COc1cc(Cc2ccnc(N3CCNCC3)c2)nc(N2CCNCC2)n1, the inhibition (PRVABC59, Concentration 49.5 uM, Number of replicates 2.0, Standard deviation 1.782469122426121 %) is reported as 19.2%, the inhibition (PRVABC59, Concentration 99.01 uM, Number of replicates 2.0, Standard deviation 1.2150848760245847 %) is reported as 30.9% and the inhibition (PRVABC59, Concentration 198.0 uM, Number of replicates 2.0, Standard deviation 1.1140443816280838 %) is reported as 44%.
COc1cc(Cc2ccc3[nH]ncc3c2)nc(N2CCNCC2)n1 showed an inhibition (PRVABC59, Concentration 49.5 uM, Number of replicates 2.0, Standard deviation 0.053655972727460886 %) of 4.68%, an inhibition (PRVABC59, Concentration 99.01 uM, Number of replicates 2.0, Standard deviation 0.44117163102560114 %) of 11% and an inhibition (PRVABC59, Concentration 198.0 uM, Number of replicates 2.0, Standard deviation 0.2881536199967374 %) of 21.6%.
COc1cc(Cc2c(-c3ccc(F)cc3)noc2C)nc(N2CCNCC2)n1 was tested, and the inhibition (PRVABC59, Concentration 49.5 uM, Number of replicates 2.0, Standard deviation 1.339595433070256 %) was 48.7%, the inhibition (PRVABC59, Concentration 99.01 uM, Number of replicates 2.0, Standard deviation 0.7981008155972035 %) was 67.2% and the inhibition (PRVABC59, Concentration 198.0 uM, Number of replicates 2.0, Standard deviation 0.25862115465775987 %) was 83.1%.
For CC(C)(C)OC(=O)N[C@H](C(=O)Nc1cccc(CN)c1)c1ccc(OCc2ccccc2)cc1, the inhibition (PRVABC59, Concentration 49.5 uM, Number of replicates 2.0, Standard deviation 0.15500599357942563 %) was 7.17%, the inhibition (PRVABC59, Concentration 99.01 uM, Number of replicates 2.0, Standard deviation 1.1863939989566727 %) was 43.6% and the inhibition (PRVABC59, Concentration 198.0 uM, Number of replicates 2.0, Standard deviation 0.6438743701278353 %) was 80.9%.
For CC(C)(C)OC(=O)N[C@H](C(=O)Nc1ccc(CN)cc1)c1ccc(OCc2ccccc2)cc1, the inhibition (PRVABC59, Concentration 49.5 uM, Number of replicates 2.0, Standard deviation 0.6279742186460096 %) was 5.64%, the inhibition (PRVABC59, Concentration 99.01 uM, Number of replicates 2.0, Standard deviation 1.57987158185777 %) was 32.3% and the inhibition (PRVABC59, Concentration 198.0 uM, Number of replicates 2.0, Standard deviation 0.42725710187082055 %) was 70.3%.
CC(C)Nc1nc2ccc(C(=O)Nc3nnnn3-c3ccccn3)cc2[nH]1 gave an inhibition (PRVABC59, Concentration 50.0 uM, Number of replicates 2.0, Standard deviation 0.2871029833570578 %) of 13.5%, an inhibition (PRVABC59, Concentration 100.0 uM, Number of replicates 2.0, Standard deviation 0.2358348824788301 %) of 30.1% and an inhibition (PRVABC59, Concentration 200.0 uM, Number of replicates 2.0, Standard deviation 0.2742876440114413 %) of 66.8%.
In the case of CC(C)Nc1nc2ccc(C(=O)Nc3ccc4cn[nH]c4n3)cc2[nH]1, the inhibition (PRVABC59, Concentration 49.5 uM, Number of replicates 2.0, Standard deviation 0.40894109303235027 %) is reported as 7.41%, the inhibition (PRVABC59, Concentration 99.01 uM, Number of replicates 2.0, Standard deviation 0.19020569275657198 %) is reported as 13.2% and the inhibition (PRVABC59, Concentration 198.0 uM, Number of replicates 2.0, Standard deviation 0.6447955316488895 %) is reported as 25.2%.
Work on CCn1ccnc(N2CC[C@@H](C(=O)NC)C2)c1=O yielded an inhibition (PRVABC59, Concentration 49.5 uM, Number of replicates 2.0, Standard deviation 1.330415175115007 %) of 6.78%, an inhibition (PRVABC59, Concentration 99.01 uM, Number of replicates 2.0, Standard deviation 0.8792533922931717 %) of 13.1% and an inhibition (PRVABC59, Concentration 198.0 uM, Number of replicates 2.0, Standard deviation 1.1945536288283818 %) of 25%.
c1ccc2c([C@H]3CCN(CC[C@H]4CCOC4)C3)c[nH]c2c1 was tested, and the inhibition (PRVABC59, Concentration 49.5 uM, Number of replicates 2.0, Standard deviation 1.796591735840356 %) was 1.3%, the inhibition (PRVABC59, Concentration 99.01 uM, Number of replicates 2.0, Standard deviation 1.8008191859181881 %) was 8.43% and the inhibition (PRVABC59, Concentration 198.0 uM, Number of replicates 2.0, Standard deviation 1.4478420270377552 %) was 18.7%.
For CCCC[C@H](N)C(=O)N[C@@H](C(=O)NCc1ccc(C(N)=O)cc1)c1ccc(OCc2ccccc2)cc1, the inhibition (PRVABC59, Concentration 49.5 uM, Number of replicates 2.0, Standard deviation 2.90329459480482 %) was 4.12%, the inhibition (PRVABC59, Concentration 99.01 uM, Number of replicates 2.0, Standard deviation 3.493094389705784 %) was 14.2% and the inhibition (PRVABC59, Concentration 198.0 uM, Number of replicates 2.0, Standard deviation 4.814160045121922 %) was 56.8%.
CCCC[C@H](N)C(=O)N[C@H](C(=O)NCc1ccc(C(N)=O)cc1)c1ccc(OCc2ccccc2)cc1 gave an inhibition (PRVABC59, Concentration 49.5 uM, Number of replicates 2.0, Standard deviation 4.202595364768841 %) of 4.08%, an inhibition (PRVABC59, Concentration 99.01 uM, Number of replicates 2.0, Standard deviation 1.455996262112855 %) of 82.9% and an inhibition (PRVABC59, Concentration 198.0 uM, Number of replicates 2.0, Standard deviation 0.15670265711308018 %) of 99.2%.
Compound CC(C)Cn1cccc(C(=O)Nc2ccnc3ccccc23)c1=O has an inhibition (PRVABC59, Concentration 49.5 uM, Number of replicates 2.0, Standard deviation 2.895437242130631 %) of 20.1%, an inhibition (PRVABC59, Concentration 99.01 uM, Number of replicates 2.0, Standard deviation 37.62280174563721 %) of 0.798% and an inhibition (PRVABC59, Concentration 198.0 uM, Number of replicates 2.0, Standard deviation 2.6549790189575497 %) of 10.2%.
CCn1c(=O)c(N2CC[C@@H](CO)C2)nc2ccccc21 showed an inhibition (PRVABC59, Concentration 49.5 uM, Number of replicates 2.0, Standard deviation 1.0667198770713235 %) of 20.2%, an inhibition (PRVABC59, Concentration 99.01 uM, Number of replicates 2.0, Standard deviation 2.3733193853793706 %) of 36.2% and an inhibition (PRVABC59, Concentration 198.0 uM, Number of replicates 2.0, Standard deviation 1.8335969585925045 %) of 55.9%.
With CCn1ccnc(N2CC[C@@H](CO)C2)c1=O the inhibition (PRVABC59, Concentration 49.5 uM, Number of replicates 2.0, Standard deviation 1.691792032316267 %) was 9.83%, the inhibition (PRVABC59, Concentration 99.01 uM, Number of replicates 2.0, Standard deviation 1.0699999134098355 %) was 17.4% and the inhibition (PRVABC59, Concentration 198.0 uM, Number of replicates 2.0, Standard deviation 1.0674090623381738 %) was 29.5%.
Work on O=c1c(N2CC[C@H](CO)C2)nccn1C1CC1 yielded an inhibition (PRVABC59, Concentration 49.5 uM, Number of replicates 2.0, Standard deviation 2.4909219053667124 %) of 11.8%, an inhibition (PRVABC59, Concentration 99.01 uM, Number of replicates 2.0, Standard deviation 2.8453613913030793 %) of 19.9% and an inhibition (PRVABC59, Concentration 198.0 uM, Number of replicates 2.0, Standard deviation 1.2782808722061834 %) of 35.4%.
Work on N[C@H]1CCN(c2cccc(CNC(=O)c3ccc4[nH]c(=O)[nH]c4c3F)n2)C1 yielded an inhibition (PRVABC59, Concentration 49.5 uM, Number of replicates 2.0, Standard deviation 1.7942103071905888 %) of 0.083%, an inhibition (PRVABC59, Concentration 99.01 uM, Number of replicates 2.0, Standard deviation 0.9354948212956848 %) of 1.95% and an inhibition (PRVABC59, Concentration 198.0 uM, Number of replicates 2.0, Standard deviation 18.65130084254076 %) of 51.2%.
Work on N#CC1(c2ccccc2)CCN(C(=O)C2CCN(c3ccc(C=O)cc3)CC2)CC1 yielded an inhibition [1] of 12.6%.
For O=Cc1ccc(N2CCC(C(=O)N3CCN(c4cccc(O)c4)CC3)CC2)cc1, the inhibition [1] was 36.7%.
Compound NC(=O)C1(N2CCCCC2)CCN(C(=O)C2CCN(c3ccc(C=O)cc3)CC2)CC1 has an inhibition [1] of 55.7%.

— ChEMBL document CHEMBL5606458, “ASAP - ZIKV NS2B-NS3 protease fluorescence single point” (2024)
